{"source": "PubChem BioAssay (Tox21)", "note": "Results filed as inconclusive are left out. Where a call stands in place of a potency, no number is given. Active and inactive are the calls of the source. Calls come from the whole dose curve; as a rule, active = well fitted cell-killing curve with a large enough effect in the repeat runs; inconclusive = weak or mixed curves, or effect the other way; inactive = flat fitted curve, though single readings scatter. Potency is the fitted concentration of half-maximal effect."}
{"assay": "cAMP Responsive Elements (CRE) small molecule antagonists, cell-based qHTS assay: qHTS cell viability counter screen (AID 2060913); note: nearly all actives have a fitted effect of over 40% in size", "details": "CRE-bla HEK293T viability, CellTiter-Glo luminescence, 5 h; series mostly up to 92.4 µM", "text": "U.S. Tox21 Program National Center for Advancing Translational Sciences [NCATS] Division of Preclinical Innovation [DPI] U.S. Environmental Protection Agency [EPA] National Institutes of Environmental Health Sciences [NIEHS] National Toxicology Program [NTP] U.S. Food and Drug Administration [FDA] Tox21 Assay Overview: CREB (cyclic-AMP Responsive Element Binding Protein) is a cellular transcription factor. It binds to certain DNA sequences called cAMP Responsive Elements (CRE) and regulates the transcription of the genes. […] This cell line can be used to find agonists/antagonists of the cyclic AMP signaling pathway. The activation of the report gene under culture conditions can be detected by fluorescence intensity. This cell line has been used to screen the Tox21 10K compound library to identify agonists that induce oxidative stress. The cytotoxicity of the Tox21 compound library against the CRE-bla cell line was tested in parallel by measuring the cell viability using CellTiter-Glo assay (Promega, Madison, WI) in the same wells.\nTox21 Assay Protocol Summary: CRE-bla Hek 293T cells were suspended in assay medium (DMEM containing 10% dialyzed FBS, 0.1 mM NEAA, 1 mM sodium pyruvate and 25 mM HEPES) and dispensed at 2,000 cells/4 uL /well into 1536-well black wall/clear bottom plates using a Multidrop Combi (ThermoFisher Scientific, Waltham, MA) dispenser. After the assay plates were incubated at 37 C/5% CO2 for 18 hrs, 23 nL of compounds dissolved in DMSO, positive controls or DMSO only was transferred to the assay plate by a pintool workstation (Kalypsys, San Diego, CA), followed by addition of 1 uL of 1.25uM NKH477 (0.25 uM as final concentration) in assay medium using a Flying Reagent Dispenser (Aurora Discovery, San Diego, CA). The plates were incubated at 37 C and 5% CO2 for 3 hrs. Then 1 uL of LiveBLAzer B/G FRET substrate (Invitrogen, Carlsbad, CA) was added to each well using Bioraptr Flying Reagent Dispenser (FRD, Aurora Discovery, San Diego, CA). The plates were incubated at room temperature for 2 h, then fluorescence intensities were measured using an Envision plate reader (PerkinElmer, Shelton, CT) at Excitation 405nm, Emission 460nm and 530nm. The % activity was determined from the ratio of 460nm/530nm. For cell viability readout that measures cytotoxicity, 4 uL /well of CellTiter-Glo reagent was added into the assay plates using Bioraptr FRD. After 30 min incubation at room temperature, the luminescence intensity in the assay plates was measured using a ViewLux (PerkinElmer, Shelton, CT) plate reader."}
{"smiles": "CC(C)=CCO", "Potency": "inactive"}
{"smiles": "CO[C@]12C[C@@H](COC(=O)c3cncc(Br)c3)CN(C)[C@@H]1Cc1cn(C)c3cccc2c13", "Potency": "inactive"}
{"smiles": "O=c1ccc2ccccc2o1", "Potency": "inactive"}
{"smiles": "CCCCCCCOC(C)=O", "Potency": "inactive"}
{"smiles": "Cc1cc2c(cc1CC(=O)c1sccc1S(=O)(=O)Nc1onc(C)c1Cl)OCO2", "Potency": "inactive"}
{"smiles": "CN(C)CCCNCCC#N", "Potency": "inactive"}
{"smiles": "CC(C)(Cc1c[nH]c2ccccc12)NCC(O)COc1ccccc1C#N", "note": "(stereo not given)", "Potency": "inactive"}
{"smiles": "OCc1cccc(Oc2ccccc2)c1", "Potency": "inactive"}
{"smiles": "CC(C)OC(=O)c1cc(C(=O)OC(C)C)cc([N+](=O)[O-])c1", "Potency": "inactive"}
{"smiles": "C=CC(C)(CCC=C(C)C)OC(=O)c1ccccc1", "note": "(stereo not given)", "Potency": "inactive"}
{"smiles": "CCCCCCCCCOC(=O)CCCCC(=O)OCCCCCCC", "Potency": "inactive"}
{"smiles": "CCC(O)CO", "note": "(stereo not given)", "Potency": "inactive"}
{"smiles": "CN1CCN(Cc2cc(-c3ccc4[nH]c(=O)oc4c3)co2)[C@@H](c2ccc(F)cc2)C1", "Potency": "inactive"}
{"smiles": "O=C(OCCN1CCOCC1)c1cccnc1Nc1cccc(C(F)(F)F)c1", "Potency": "inactive"}
{"smiles": "[Cl][Nd]([Cl])[Cl]", "Potency": "inactive"}
{"smiles": "CN/C(=C\\[N+](=O)[O-])NCCSCc1csc(CN(C)C)n1", "Potency": "inactive"}
{"smiles": "Cc1ccccc1C(=O)Nc1ccc(C(=O)N2CCCC(N(C)C)c3ccccc32)cc1", "note": "(stereo not given)", "Potency": "inactive"}
{"smiles": "OCCN1CCN(CCO)CC1", "Potency": "inactive"}
{"smiles": "O=C1CCCc2c(O)cccc21", "Potency": "inactive"}
{"smiles": "CCN(CC)CC(=O)OCC(=O)[C@@]1(O)CC[C@H]2[C@@H]3CCC4=CC(=O)CC[C@]4(C)[C@H]3[C@@H](O)C[C@@]21C", "Potency": "inactive"}
{"smiles": "C=Cc1ccc(C(C)(C)C)cc1", "Potency": "inactive"}
{"smiles": "FB(F)F", "Potency": "inactive"}
{"smiles": "O=Cc1ccc(C(=O)O)cc1", "Potency": "inactive"}
{"smiles": "O=C1OC(=O)c2cc(Oc3ccc4c(c3)C(=O)OC4=O)ccc21", "Potency": "inactive"}
{"smiles": "COC(=O)CCc1ccc(OCC(O)CNC(C)C)cc1", "note": "(stereo not given)", "Potency": "inactive"}
{"smiles": "O=C(O)c1cccc(C(=O)O)c1C(=O)O", "Potency": "inactive"}
{"smiles": "O=C1C(c2[nH]c3ccc(S(=O)(=O)O)cc3c2O)=Nc2ccc(S(=O)(=O)O)cc21", "Potency": "inactive"}
{"smiles": "N#Cc1c(F)cccc1F", "Potency": "inactive"}
{"smiles": "O=C(Nc1ncc([N+](=O)[O-])s1)c1cccs1", "Potency": "21.1 µM (active)"}
{"smiles": "N[C@@H](C(=O)N[C@@H]1C(=O)N2C(C(=O)O)=C(Cl)CS[C@H]12)c1ccccc1", "viability change, negative = cytotoxic": "0.002% [at 8.39 µM] (inactive)"}
{"smiles": "CCCCCCCCCCCCC(=O)O", "Potency": "inactive"}
{"smiles": "CC(C)NCC(O)COc1ccc(CC(N)=O)cc1", "note": "(stereo not given)", "Potency": "inactive"}
{"smiles": "CC(=O)OCC(COC(C)=O)OC(C)=O", "Potency": "inactive"}
{"smiles": "NC(=O)c1ncn([C@@H]2O[C@H](CO)[C@@H](O)[C@H]2O)c1O", "Potency": "inactive"}
{"smiles": "CCCCC/C=C/CC1CC(=O)OC1=O", "note": "(stereo not given)", "Potency": "inactive"}
{"smiles": "CC(C)=CCC/C(C)=C/CO", "Potency": "inactive"}
{"smiles": "CCC(=O)Oc1ccc2c(c1)CC[C@@H]1[C@@H]2CC[C@@]2(C)[C@H]1C[C@@H](OC(=O)CC)[C@@H]2OC(=O)CC", "Potency": "inactive"}
{"smiles": "CC(=O)CC(C)(C)C1CCCCC1", "Potency": "inactive"}
{"smiles": "CCCCCC1Nc2cc(C(F)(F)F)c(S(N)(=O)=O)cc2S(=O)(=O)N1", "note": "(stereo not given)", "Potency": "inactive"}
{"smiles": "C=CC(=O)Nc1cc2c(Nc3ccc(F)c(Cl)c3)ncnc2cc1OCCCN1CCOCC1", "Potency": "inactive"}
